Sampled rows, rich in hits. Any-hit rate of the full collection: about 1.8%.
hERG WT inh = blocks the wildtype human KCNH2 potassium channel | Q12809 | U2OS, BacMam KCNH2, thallium flux FluxOr; stronger effect = lower value | activity change, % at 1.84 µM | 0.37% of 340,000 active | AID 720551;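 active = maximum activity change below -70%; inconclusive = maximum activity change between -70% and -50%; inactive = maximum activity change above -50%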
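U2OS cells transduced with wild-type KCNH2 virus are loaded with FluxOr dye for 45 min, and thallium flux is measured in kinetic reads before and after stimulation buffer. Rate constants are normalized to DMSO controls.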
A-T KAP1 phos = candidate therapy for ataxia-telangiectasia; AID 485349; Potency, µM (series often up to 57.5 µM), hits mostly activators; 0.19% of 320,000 active; F2112 A-T fibroblasts, KAP-1 phosphorylation AlphaLISA; neocarzinostatin DNA damage 30 min before lysis; also: nearly all actives have a fitted effect of over 45% in size
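hTERT-immortalized A-T patient fibroblasts (F2112), 500 cells/well in OPTI-MEM, 1% FBS, got compounds for 60 min, then NCS for 30 min at 37C. Lysates were then assayed for phospho-KAP-1 by AlphaLISA (anti-pKAP1 donor, anti-KAP1 acceptor beads), 6 hr at 25C.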
ALOX12 inh = ALOX12 (human) lipoxygenase inhibition. purified 12hLO, xylenol orange hydroperoxide absorbance. P18054. AID 1671190. Potency, µM (titrated, usually from 108 µM), actives largely listed as inhibitors. 1.1% of 580,000 active
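Purified human 12hLO (150 nM final) in 25 mM Hepes, 0.01% Triton X-100, pH 7.0 was preincubated 15 min at room temperature with compound. Then 40 uM arachidonic acid was added, 30 min. Hydroperoxide was read by Fe-XO absorbance ratio 573/405 nm.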
KCNH2 3.1 block = KCNH2 3.1 (human) potassium channel inhibition. U2OS KCNH2 3.1, thallium flux FluxOr; stronger effect = lower value. activity change, % (tested at about 1.8 µM). 0.95% of 340,000 active. AID 720553;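 active = maximum activity change below -70%; inconclusive = maximum activity change from -70% to -50%; inactive = maximum activity change above -50%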;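 also: thallium influx rate constant from kinetic fluorescence after stimulation buffer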
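Steps: virus added to U2OS suspension (4 h, RT, dark); medium with 10% FBS added, cells plated, 37 C overnight; FluxOr/Red40 loading buffer 45 min RT; stimulation buffer, 2 min kinetic read; rate constant normalized.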
Hits are given with their value; 0 = inactive; ? = inconclusive; - = not tested or not shown; ! = not active in a repeat. Unless noted, calls follow the shape of the dose curve; as a rule, active = well fitted curve in the direction sought with a large enough effect; inconclusive = small, poorly fitted or top-dose-only effect, or another doubt; inactive = no such curve, though single readings can be large; an effect the other way counts as inactive or inconclusive.

SMILES	hERG WT inh	A-T KAP1 phos	ALOX12 inh	KCNH2 3.1 block
COc1ccc(CN(CCC(c2ccccc2)c2ccco2)C(=O)c2ccco2)cc1 (centres undefined)	0	0	50µM	0
Nn1c(SCc2cccc(Br)c2)nnc1-c1cccnc1	0	0	0	-99
CCCNC(=S)Nc1cccc(Cl)c1	-	-	0	-
COc1cc(NC(=O)c2ccccc2F)ccc1NC(=O)c1cc2ccccc2o1	0	0	0	-71.2
COC(=O)[C@@H]1Cc2nc[nH]c2CN1Cc1ccc([N+](=O)[O-])cc1	-	-	10µM	-
CC(CNC(=O)Nc1ccc(C(F)(F)F)cc1)CN1CCN(C)CC1 (centres undefined)	-	-	0	-
COc1ccc(CNC(=O)[C@@H](NC(=O)C2CCN(S(=O)(=O)c3ccc(C)cc3)CC2)C(C)C)cc1OC	0	0	0	-74
CCCCOc1ccc2c(=O)c(-c3cc(C(=O)OC)oc3C)c(C)oc2c1	-	-	45µM	-
CCOc1ncccc1C(=O)NCc1ccc(OC)cc1	0	0	-	0
CC(C)CCN(C(=O)CNC(=O)c1cccs1)C(C(=O)NC1CCCC1)c1ccncc1 (centres undefined)	0	0	0	0
Cc1ccoc1C(=O)N1CC(F)(F)C[C@H]1c1nnc(C2CC2)o1	-	-	0	-
c1ccc2c(-c3ccn[nH]3)cccc2c1	-	-	25µM	-
COc1ccccc1Nc1nc(N)nc(CN2CCCCCC2)n1	0	0	0	0
CCCn1ncc(CN2CCC(n3nccc3NC(=O)CCc3ccccc3)CC2)c1C	0	0	0	0
Cc1cc(OC(=O)c2ccccc2Cl)c([N+](=O)[O-])c(=O)[nH]1	0	0	39.8µM	0
C=CCc1cccc(CNc2nc3ccccc3n2CCN2CCOCC2)c1O	0	0	0	0
COc1ccc(NCc2cc3ccc(OC)cc3n(CC(=O)Nc3cc(Cl)ccc3C)c2=O)cc1	-	-	0	-
O=[N+]([O-])c1cc(S(=O)(=O)Nc2ccccc2)ccc1N/N=C/c1ccc(C(F)(F)F)cc1	-	-	0	-
Cc1cccc(N2CCN(CC(O)COc3ccc4ccccc4c3)CC2)c1 (centres undefined)	0	-	0	0
Cc1ccccc1-c1nnc2sc(NC(=O)c3ccc(F)cc3)nn12	-	-	32µM	-
COc1ccc(-c2cc(N3CCCC(NC(=O)c4cccc5[nH]ccc45)C3)n[nH]2)cc1 (centres undefined)	-	-	0	-
Nc1nc(CN2CCN(c3ccccn3)CC2)nc(Nc2ccc(F)cc2)n1	0	0	0	-89
Cc1ccc(Cc2c(-c3ccc(C#N)cc3)nc3ccc(Br)cn23)cc1	0	-	20µM	0
COc1ccccc1NC(=O)CCS(=O)(=O)c1ccc2nc(C)sc2c1	-	-	0	-
COc1ccc(/C=C2\SC(=S)N(C(Cc3ccccc3)C(=O)O)C2=O)cc1 (centres undefined)	0	0	17.8µM	0
SMILES	hERG WT inh	A-T KAP1 phos	ALOX12 inh	KCNH2 3.1 block
Cc1ccc(OCC(=O)N(Cc2cccs2)C2CCS(=O)(=O)C2)cc1C (centres undefined)	0	2.24µM	0	0
O=C(Cc1ccc(Cl)cc1)N1CCN(c2ccccc2)CC1	0	22.4µM	?	0
O=C(O)CC1(CC(=O)N2CCN3C(=O)N(Cc4ccccc4)C(=O)[C@H]3C2)CCCC1	-	-	0	-
O=[N+]([O-])c1cc(C2Nc3cccc4cccc(c34)N2)ccc1Cl	0	0	40µM	0
Cc1ccc(/C(=N/Nc2nc3ccccc3s2)C2=C(O)c3ccccc3C2=O)cc1	0	0	3.5µM	0
Cc1nc2ccc(S(=O)(=O)CCC(=O)Nc3ccc(F)cc3C)cc2s1	-	-	22.4µM	-
CCN(CC)S(=O)(=O)c1ccc2c(c1)nc(CCC(=O)OCC(=O)Nc1cc(Cl)cc(Cl)c1)n2C	0	0	0	-83
COc1cccc(C(O)c2nc(C(=O)Nc3ccc4c(c3)OCC(=O)N4)c(C)o2)c1 (centres undefined)	-	-	0	-
CCNC(=O)COc1ccc(/C=C2\COc3ccccc3C2=O)cc1OC	0	25µM	0	0
Clc1ccccc1C1(c2ccnc(NCCc3cccnc3)n2)CCNCC1	-	-	20µM	-
CN1CCN(c2ccnc(-c3ccoc3)n2)CC1	-	-	22µM	-
C#CCOCCOCCOCCNc1nc(N2CCN(C(=O)[C@H]([C@@H](C)CC)n3cc(CCCN=C(N)N)nn3)CC2)nc(N2CCN(C(=O)[C@H]([C@@H](C)CC)n3cc(CCC(=O)O)nn3)CC2)n1	0	-	10µM	0
CN1CCN(c2nc3ccccc3nc2C(=O)Nc2ccc(Br)cc2)CC1	-	-	0	-
Cc1ccc(C2C(C(=O)c3ccco3)=C(O)C(=O)N2c2ncccn2)cc1 (centres undefined)	0	0	0	0
Cc1noc([C@@H](C)NC(=O)Cc2ccccc2)c1C(=O)O	-	-	0	-
O=C(NCC(O)COc1ccc(C(F)(F)F)cc1)C1CCCCC1 (centres undefined)	-	-	0	-
OCC1(CCOc2ccccc2)CCN(Cc2cn[nH]c2-c2ccc(F)cc2)CC1	?	0	0	-104
